Among the data in ChEMBL document CHEMBL1961873, “Compounds: GSK PKIS; Assays: Nanosyn kinase panel” (2012) are inhibition values, retold here.

A word on the inhibition: it is the change of the read-out against control, counted positive when it falls.

The target in assay [1] is Sphingosine kinase 1 (Homo sapiens) (UniProt Q9NYA1). As to conditions: at 1 µM.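 Further: mean SPHK1 inhibition value reported from the GSK PKIS kinase panel screen.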
Assay [2] addresses T1, Sphingosine kinase 2 (Homo sapiens) (UniProt Q9NRA0).
T1 sequence (whole entry): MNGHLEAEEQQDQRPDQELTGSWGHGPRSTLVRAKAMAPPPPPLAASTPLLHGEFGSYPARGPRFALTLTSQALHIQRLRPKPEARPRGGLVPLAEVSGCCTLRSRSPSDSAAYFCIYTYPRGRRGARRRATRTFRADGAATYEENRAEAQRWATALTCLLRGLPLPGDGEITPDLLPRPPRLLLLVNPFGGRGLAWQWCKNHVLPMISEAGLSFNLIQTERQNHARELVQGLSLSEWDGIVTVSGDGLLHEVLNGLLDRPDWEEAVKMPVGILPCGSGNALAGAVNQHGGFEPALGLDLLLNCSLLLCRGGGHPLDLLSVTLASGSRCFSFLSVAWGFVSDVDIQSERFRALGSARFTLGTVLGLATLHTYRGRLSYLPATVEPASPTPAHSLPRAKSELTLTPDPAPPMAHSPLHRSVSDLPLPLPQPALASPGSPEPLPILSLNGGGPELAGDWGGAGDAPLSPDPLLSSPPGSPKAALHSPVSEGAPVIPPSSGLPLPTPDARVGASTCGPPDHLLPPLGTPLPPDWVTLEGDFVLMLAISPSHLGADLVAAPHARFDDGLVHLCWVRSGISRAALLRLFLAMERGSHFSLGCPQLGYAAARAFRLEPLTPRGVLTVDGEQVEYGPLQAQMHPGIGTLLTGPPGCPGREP
As to conditions: at 0.1 µM.

Assay [3] addresses T1, Sphingosine kinase 2 (Homo sapiens). To be noted: at 1 µM.
The target in assay [4] is Casein kinase II subunit alpha (Homo sapiens) (UniProt P68400). As to conditions: at 0.1 µM.
Assay [5] shares this target. To be noted: at 1 µM.
Assay [6] has as its target T2, Inhibitor of nuclear factor kappa-B kinase subunit alpha (Homo sapiens) (UniProt O15111).
T2 sequence (whole entry): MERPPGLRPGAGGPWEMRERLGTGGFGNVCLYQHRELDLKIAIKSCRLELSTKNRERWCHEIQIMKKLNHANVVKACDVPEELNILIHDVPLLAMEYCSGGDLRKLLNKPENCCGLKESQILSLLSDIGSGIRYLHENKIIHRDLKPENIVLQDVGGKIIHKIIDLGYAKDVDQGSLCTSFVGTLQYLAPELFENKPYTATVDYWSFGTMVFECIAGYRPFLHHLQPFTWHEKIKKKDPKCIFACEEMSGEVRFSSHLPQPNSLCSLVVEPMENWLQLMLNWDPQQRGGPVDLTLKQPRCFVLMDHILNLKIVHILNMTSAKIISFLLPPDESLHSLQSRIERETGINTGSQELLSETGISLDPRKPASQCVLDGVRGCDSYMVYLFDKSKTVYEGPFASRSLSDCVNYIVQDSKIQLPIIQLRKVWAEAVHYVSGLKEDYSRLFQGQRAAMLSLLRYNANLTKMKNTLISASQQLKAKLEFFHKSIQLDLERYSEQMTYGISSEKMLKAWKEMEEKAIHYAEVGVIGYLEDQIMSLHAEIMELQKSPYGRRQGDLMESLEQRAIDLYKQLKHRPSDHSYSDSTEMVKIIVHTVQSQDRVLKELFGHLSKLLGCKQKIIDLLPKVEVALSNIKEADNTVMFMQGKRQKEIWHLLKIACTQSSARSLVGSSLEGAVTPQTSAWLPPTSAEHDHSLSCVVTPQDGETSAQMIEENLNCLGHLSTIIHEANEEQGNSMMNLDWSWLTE
To be noted: at 0.1 µM.

The target in assay [7] is T2, Inhibitor of nuclear factor kappa-B kinase subunit alpha (Homo sapiens). As to conditions: at 1 µM.
The target of assay [8] is T3, Inhibitor of nuclear factor kappa-B kinase subunit beta (Homo sapiens) (UniProt O14920).
T3 sequence (whole entry): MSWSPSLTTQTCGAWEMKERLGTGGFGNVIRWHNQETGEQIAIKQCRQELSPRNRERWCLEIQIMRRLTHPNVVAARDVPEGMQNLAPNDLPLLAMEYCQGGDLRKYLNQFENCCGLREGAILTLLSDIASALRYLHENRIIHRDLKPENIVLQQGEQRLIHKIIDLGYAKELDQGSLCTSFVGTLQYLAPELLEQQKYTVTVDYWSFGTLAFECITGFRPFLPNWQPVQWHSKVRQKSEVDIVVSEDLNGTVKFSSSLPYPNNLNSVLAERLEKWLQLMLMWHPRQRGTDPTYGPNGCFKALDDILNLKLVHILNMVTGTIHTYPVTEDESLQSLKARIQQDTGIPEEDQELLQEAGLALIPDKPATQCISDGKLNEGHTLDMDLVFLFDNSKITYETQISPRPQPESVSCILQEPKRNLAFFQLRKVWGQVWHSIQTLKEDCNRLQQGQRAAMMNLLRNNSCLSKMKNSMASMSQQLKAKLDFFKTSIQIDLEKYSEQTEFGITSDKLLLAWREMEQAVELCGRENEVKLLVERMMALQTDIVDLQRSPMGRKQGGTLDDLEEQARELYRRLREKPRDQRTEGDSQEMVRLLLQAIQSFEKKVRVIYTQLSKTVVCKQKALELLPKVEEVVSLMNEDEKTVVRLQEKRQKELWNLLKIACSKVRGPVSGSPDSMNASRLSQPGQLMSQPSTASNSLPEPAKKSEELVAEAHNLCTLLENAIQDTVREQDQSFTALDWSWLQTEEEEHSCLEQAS
To be noted: at 0.1 µM.

Assay [9] deals with T3, Inhibitor of nuclear factor kappa-B kinase subunit beta (Homo sapiens). To be noted: at 1 µM.
Assay [10] addresses T4, Inhibitor of nuclear factor kappa-B kinase subunit epsilon (Homo sapiens) (UniProt Q14164).
T4 sequence (whole entry): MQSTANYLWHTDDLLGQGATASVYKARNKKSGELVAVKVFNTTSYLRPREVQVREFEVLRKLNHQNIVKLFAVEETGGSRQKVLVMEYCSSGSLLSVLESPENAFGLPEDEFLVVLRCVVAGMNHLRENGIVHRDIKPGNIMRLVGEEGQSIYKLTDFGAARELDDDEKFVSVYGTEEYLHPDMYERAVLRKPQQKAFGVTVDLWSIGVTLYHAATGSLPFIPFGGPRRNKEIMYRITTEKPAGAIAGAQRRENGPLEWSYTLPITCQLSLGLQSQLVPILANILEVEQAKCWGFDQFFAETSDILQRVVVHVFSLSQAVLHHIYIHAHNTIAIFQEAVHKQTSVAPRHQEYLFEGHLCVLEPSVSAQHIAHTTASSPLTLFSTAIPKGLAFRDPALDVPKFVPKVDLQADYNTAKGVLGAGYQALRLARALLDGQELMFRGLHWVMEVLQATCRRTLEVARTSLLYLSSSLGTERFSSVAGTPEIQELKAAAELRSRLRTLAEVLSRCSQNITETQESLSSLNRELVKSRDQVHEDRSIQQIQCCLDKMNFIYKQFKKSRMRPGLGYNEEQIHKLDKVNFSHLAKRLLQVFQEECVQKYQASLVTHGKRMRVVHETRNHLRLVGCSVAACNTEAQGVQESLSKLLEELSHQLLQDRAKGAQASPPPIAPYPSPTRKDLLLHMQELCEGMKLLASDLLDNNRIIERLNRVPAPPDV
As to conditions: at 0.1 µM.

Assay [11] addresses T4, Inhibitor of nuclear factor kappa-B kinase subunit epsilon (Homo sapiens). As to conditions: at 1 µM.
For assay [12], the target named is T5, Serine/threonine-protein kinase Nek1 (Homo sapiens) (UniProt Q96PY6).
T5 sequence (whole entry): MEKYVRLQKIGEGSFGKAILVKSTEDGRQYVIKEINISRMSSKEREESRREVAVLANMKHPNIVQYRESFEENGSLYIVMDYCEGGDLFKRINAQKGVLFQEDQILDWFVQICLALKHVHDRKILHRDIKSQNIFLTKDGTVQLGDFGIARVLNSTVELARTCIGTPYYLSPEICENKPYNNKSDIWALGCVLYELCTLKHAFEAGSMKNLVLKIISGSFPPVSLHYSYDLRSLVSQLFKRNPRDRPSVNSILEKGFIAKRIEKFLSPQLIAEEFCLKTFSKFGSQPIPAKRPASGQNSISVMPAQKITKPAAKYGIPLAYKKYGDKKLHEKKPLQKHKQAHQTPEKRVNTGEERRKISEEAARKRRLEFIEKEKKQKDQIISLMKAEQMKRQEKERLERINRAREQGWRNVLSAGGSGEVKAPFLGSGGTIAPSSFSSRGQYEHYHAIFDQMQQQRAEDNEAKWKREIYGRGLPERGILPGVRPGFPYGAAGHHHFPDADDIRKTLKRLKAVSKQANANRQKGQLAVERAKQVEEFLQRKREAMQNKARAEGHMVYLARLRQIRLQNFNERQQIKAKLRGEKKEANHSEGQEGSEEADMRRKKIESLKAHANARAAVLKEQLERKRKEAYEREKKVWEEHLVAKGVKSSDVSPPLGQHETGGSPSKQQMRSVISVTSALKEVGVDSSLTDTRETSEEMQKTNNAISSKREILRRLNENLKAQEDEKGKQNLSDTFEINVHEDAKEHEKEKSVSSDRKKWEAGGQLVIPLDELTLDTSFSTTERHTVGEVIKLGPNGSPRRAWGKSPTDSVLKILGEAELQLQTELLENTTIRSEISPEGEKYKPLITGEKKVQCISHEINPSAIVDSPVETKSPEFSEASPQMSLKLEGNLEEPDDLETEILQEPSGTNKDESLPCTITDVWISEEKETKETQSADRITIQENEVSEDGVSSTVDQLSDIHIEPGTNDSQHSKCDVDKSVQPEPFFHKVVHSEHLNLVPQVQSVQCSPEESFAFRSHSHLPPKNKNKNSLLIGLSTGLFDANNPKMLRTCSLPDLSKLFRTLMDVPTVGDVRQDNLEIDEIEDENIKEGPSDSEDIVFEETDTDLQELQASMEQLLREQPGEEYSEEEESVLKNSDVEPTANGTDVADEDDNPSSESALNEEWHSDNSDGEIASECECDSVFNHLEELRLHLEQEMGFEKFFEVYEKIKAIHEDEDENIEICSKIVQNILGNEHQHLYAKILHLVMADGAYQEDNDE
As to conditions: at 0.1 µM.

The target of assay [13] is T5, Serine/threonine-protein kinase Nek1 (Homo sapiens). To be noted: at 1 µM.
Assay [14] deals with T6, Serine/threonine-protein kinase Nek2 (Homo sapiens) (UniProt P51955).
T6 sequence (whole entry): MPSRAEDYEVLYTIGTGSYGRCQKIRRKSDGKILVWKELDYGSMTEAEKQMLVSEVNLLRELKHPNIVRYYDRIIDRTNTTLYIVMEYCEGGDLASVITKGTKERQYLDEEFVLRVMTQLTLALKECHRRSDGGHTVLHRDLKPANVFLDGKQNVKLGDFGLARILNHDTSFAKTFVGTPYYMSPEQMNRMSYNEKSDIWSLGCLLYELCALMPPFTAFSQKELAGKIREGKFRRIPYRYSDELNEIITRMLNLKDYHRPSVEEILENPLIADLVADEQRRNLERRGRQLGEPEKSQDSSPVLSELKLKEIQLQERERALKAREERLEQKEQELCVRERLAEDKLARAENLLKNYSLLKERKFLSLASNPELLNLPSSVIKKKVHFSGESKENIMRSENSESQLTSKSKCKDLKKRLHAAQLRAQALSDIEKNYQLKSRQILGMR
As to conditions: at 0.1 µM.

In assay [15] the target is T6, Serine/threonine-protein kinase Nek2 (Homo sapiens). To be noted: at 1 µM.
In assay [16] the target is Serine/threonine-protein kinase Nek6 (Homo sapiens) (UniProt Q9HC98). To be noted: at 0.1 µM.
The target is the same in assay [17]. As to conditions: at 1 µM.
Assay [18] has as its target Serine/threonine-protein kinase Nek7 (Homo sapiens) (UniProt Q8TDX7). As to conditions: at 0.1 µM.
For assay [19] the target is unchanged. As to conditions: at 1 µM.
Assay [20] deals with T7, Serine/threonine-protein kinase Nek9 (Homo sapiens) (UniProt Q8TD19).
T7 sequence (whole entry): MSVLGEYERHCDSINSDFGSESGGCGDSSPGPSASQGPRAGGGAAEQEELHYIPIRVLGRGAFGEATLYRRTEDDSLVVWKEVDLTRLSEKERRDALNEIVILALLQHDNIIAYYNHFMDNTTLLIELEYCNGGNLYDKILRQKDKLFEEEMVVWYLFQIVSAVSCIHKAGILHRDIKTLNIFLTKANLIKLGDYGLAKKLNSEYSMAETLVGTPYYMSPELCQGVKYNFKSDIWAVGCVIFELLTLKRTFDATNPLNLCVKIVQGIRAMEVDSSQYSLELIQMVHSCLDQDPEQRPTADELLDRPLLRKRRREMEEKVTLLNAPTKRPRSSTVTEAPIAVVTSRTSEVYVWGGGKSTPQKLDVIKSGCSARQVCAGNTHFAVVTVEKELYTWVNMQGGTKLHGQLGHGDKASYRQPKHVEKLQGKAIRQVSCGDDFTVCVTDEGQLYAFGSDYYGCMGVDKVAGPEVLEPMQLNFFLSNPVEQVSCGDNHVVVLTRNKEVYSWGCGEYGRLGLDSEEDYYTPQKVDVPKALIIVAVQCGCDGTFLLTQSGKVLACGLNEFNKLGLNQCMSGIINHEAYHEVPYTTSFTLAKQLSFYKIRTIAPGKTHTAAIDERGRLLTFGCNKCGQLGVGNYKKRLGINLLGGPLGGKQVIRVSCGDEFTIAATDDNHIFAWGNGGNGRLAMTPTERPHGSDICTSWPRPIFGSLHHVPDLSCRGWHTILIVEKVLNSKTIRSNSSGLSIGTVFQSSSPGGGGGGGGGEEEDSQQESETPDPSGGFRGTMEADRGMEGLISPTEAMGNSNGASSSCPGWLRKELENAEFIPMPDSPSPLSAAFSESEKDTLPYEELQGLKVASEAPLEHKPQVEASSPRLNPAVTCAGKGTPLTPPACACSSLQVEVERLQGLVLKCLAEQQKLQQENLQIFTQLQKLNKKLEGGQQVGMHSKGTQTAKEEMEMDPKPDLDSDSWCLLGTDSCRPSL
As to conditions: at 0.1 µM.

Casein kinase II subunit alpha (Homo sapiens), sequence (P68400 whole entry, looked up): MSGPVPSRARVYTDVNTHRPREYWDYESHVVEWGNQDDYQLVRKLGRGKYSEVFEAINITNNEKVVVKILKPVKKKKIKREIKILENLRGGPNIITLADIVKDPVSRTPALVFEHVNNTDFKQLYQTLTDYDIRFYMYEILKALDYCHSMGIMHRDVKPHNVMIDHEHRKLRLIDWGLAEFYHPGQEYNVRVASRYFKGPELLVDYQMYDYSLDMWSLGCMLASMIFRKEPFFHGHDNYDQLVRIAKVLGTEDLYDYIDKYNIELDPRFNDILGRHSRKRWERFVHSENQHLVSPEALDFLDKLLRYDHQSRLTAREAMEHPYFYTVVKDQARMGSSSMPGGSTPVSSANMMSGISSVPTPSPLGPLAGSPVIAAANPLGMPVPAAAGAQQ
Serine/threonine-protein kinase Nek6 (Homo sapiens), sequence (Q9HC98 whole entry): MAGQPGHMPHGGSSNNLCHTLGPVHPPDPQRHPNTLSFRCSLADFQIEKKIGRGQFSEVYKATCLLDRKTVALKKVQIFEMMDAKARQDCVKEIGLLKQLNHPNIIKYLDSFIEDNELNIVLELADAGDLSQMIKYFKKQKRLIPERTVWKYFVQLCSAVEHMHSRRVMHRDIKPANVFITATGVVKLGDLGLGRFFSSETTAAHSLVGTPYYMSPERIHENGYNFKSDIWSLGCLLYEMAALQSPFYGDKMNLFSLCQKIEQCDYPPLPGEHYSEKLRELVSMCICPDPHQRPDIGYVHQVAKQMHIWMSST
Serine/threonine-protein kinase Nek7 (Homo sapiens), sequence (Q8TDX7 whole entry, looked up): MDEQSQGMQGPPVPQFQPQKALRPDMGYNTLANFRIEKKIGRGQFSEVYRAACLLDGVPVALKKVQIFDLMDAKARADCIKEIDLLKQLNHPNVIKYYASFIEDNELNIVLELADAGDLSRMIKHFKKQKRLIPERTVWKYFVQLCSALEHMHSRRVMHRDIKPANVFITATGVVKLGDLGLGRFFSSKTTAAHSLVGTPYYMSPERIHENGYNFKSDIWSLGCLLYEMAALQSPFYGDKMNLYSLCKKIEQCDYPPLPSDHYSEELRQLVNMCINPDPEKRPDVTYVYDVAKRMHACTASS
Sphingosine kinase 1 (Homo sapiens), sequence (Q9NYA1 whole entry): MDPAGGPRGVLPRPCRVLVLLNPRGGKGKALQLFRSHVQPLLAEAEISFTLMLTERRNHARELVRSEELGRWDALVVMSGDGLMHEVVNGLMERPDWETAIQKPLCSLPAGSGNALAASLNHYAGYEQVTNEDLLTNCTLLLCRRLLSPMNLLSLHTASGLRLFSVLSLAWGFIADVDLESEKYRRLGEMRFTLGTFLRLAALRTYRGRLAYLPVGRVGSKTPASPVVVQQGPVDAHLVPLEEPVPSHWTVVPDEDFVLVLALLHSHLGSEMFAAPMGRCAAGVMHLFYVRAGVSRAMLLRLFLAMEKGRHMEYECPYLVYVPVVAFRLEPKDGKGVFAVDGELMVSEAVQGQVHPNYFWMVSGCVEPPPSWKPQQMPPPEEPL

For the compound `Cc1ccc(C(=O)NC2CCC2)cc1-c1ccc(C(=O)NCC2CC2)cc1`, the inhibition in assay [1] was -2.08%; in assay [2] it was 0.15%; in assay [3] it was -0.32%; in assay [4], 0.14%; in [5], -0.02%; in [6], 5.36%. For the same compound, the inhibition in assay [7] came out at 2.23%; in assay [8], 3.94%; in assay [9], 0.66%; in assay [10] it was 3.52%; in [11], 2.96%; in [12], 0.93%. Besides, the inhibition was 3.06% in assay [13]; 4.6% in [14]; 3.71% in [15]; -0.33% in assay [16]; 1.33% in assay [17]; 3.14% in [18]. For the same compound, the inhibition is 2.04% in assay [19] and 4.75% in assay [20].
